Laboratory results from PubChem BioAssay (Tox21).
Results filed as inconclusive are left out. A call without a number means that no potency is given here. Values without a mark were called inactive. Active and inactive are the calls of the source. The call rests on the fitted dose curve; in most records, active means well fitted curve in the direction sought with a large enough effect in the repeat runs; inconclusive means weak or mixed curves; inactive means no such curve, though single readings can be large; an effect the other way counts as inactive or inconclusive.

Tests used:
[1] = biological target: Cytochrome P450 1A2 (Homo sapiens) (UniProt P05177); assay: Cytochrome P450 Family 1 Subfamily A Member 2 (CYP1A2) small molecule antagonists: luciferase reporter qHTS assay (AID 1671199); further: potency means the concentration at half of the fitted maximal effect
Chain of Cytochrome P450 1A2 (Homo sapiens) (P05177 whole entry, looked up): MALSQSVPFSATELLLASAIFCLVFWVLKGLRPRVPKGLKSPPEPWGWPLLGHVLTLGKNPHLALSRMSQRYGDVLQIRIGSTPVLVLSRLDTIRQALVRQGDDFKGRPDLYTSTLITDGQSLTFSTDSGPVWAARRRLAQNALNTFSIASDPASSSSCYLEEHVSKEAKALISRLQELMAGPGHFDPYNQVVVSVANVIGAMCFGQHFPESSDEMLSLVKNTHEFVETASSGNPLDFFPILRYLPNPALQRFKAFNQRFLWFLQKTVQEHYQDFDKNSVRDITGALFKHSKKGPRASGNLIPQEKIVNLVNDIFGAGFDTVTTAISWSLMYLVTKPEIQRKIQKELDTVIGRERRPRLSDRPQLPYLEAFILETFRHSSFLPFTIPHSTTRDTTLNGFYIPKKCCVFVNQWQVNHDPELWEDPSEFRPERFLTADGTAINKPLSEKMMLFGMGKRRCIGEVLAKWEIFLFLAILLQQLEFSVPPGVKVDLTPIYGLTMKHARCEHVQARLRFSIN
How it was run: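 Quantitative high-throughput format using the P450-Glo CYP1A2 system. Reaction initiated by NADPH regeneration solution, 1 h at room temperature, then stopped with detection reagent; luminescence measured 20 min later.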

[2] = biological target: Voltage-gated inwardly rectifying potassium channel KCNH2 (Homo sapiens) (UniProt Q12809); assay: Human Ether-a-go-go-Related Gene (hERG) channel small molecule antagonists: fluorescence cell-based qHTS assay (AID 1671200);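 further: hERG-expressing U2OS cells given a thallium stimulus after FluxOR II dye loading; series mostly up to about 77 µM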
Chain of Voltage-gated inwardly rectifying potassium channel KCNH2 (Homo sapiens) (Q12809 whole entry, looked up): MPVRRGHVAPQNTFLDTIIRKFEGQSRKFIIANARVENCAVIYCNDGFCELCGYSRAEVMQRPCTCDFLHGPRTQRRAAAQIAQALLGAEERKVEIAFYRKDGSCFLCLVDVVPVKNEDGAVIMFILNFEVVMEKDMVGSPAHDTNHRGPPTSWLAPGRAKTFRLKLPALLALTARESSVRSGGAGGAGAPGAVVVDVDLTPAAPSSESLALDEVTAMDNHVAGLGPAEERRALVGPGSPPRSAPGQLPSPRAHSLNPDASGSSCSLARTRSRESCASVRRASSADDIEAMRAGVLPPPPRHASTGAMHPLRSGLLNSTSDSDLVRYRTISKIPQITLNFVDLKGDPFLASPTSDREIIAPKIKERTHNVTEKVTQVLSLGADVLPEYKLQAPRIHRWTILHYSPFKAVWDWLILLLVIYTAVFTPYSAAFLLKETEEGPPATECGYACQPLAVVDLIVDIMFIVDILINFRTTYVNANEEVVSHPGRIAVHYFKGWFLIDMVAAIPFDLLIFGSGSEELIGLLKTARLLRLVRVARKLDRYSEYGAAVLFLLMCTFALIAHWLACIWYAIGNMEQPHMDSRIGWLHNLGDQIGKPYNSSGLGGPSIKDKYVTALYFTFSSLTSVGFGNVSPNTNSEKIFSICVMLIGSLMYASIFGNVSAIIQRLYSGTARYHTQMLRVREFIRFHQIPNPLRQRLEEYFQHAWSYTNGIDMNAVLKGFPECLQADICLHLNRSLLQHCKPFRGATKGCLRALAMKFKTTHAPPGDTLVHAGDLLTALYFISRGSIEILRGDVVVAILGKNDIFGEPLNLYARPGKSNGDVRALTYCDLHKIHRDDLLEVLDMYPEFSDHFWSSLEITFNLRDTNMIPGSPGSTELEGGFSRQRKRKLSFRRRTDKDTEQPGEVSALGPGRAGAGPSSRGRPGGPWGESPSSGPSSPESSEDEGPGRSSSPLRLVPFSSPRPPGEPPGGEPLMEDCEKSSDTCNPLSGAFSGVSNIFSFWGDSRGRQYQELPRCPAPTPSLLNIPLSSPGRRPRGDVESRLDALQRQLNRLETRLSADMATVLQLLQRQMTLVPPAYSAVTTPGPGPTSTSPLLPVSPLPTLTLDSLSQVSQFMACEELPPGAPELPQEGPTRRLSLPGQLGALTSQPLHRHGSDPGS
How it was run: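 Read-out: thallium influx as a surrogate for potassium, tracked as fluorescence (480 nm ex/540 nm em) every second for 2 min after Stimulus Buffer addition in dye-loaded hERG-U2OS cells.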

[3] = biological target: Cytochrome P450 3A4 (Homo sapiens) (UniProt P08684); assay: Cytochrome P450 Family 3 Subfamily A Member 4 (CYP3A4) small molecule antagonists: luciferase reporter qHTS assay (AID 1671201); further: series mostly up to about 120 µM
Chain of Cytochrome P450 3A4 (Homo sapiens) (P08684 whole entry, looked up): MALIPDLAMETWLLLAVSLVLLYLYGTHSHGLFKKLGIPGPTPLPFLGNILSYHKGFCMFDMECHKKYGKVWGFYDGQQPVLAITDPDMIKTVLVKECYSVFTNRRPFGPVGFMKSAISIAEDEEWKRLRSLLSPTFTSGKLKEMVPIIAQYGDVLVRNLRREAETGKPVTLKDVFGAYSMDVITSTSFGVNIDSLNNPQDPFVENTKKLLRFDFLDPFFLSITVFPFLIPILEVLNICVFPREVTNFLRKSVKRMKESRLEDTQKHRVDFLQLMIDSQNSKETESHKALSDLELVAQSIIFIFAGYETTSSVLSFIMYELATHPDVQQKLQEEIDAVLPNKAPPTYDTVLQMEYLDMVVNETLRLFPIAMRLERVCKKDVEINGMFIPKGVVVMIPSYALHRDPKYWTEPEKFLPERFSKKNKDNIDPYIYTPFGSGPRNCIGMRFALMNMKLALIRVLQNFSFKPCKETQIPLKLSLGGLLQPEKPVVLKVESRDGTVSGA
How it was run: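 Luminescent readout (RLU) proportional to CYP3A4 activity, from luciferin generated off a proluciferin substrate. Enzyme–substrate mix plus compound 10 min at room temp, NADPH regeneration 1 h, detection reagent 20 min.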
Further: nearly all actives have a fitted effect of over 50% in size.

SMILES	Potency [1]	Potency [2]	Potency [3]
O=S(=O)(O)c1cccc2c(S(=O)(=O)O)cccc12	79.5 µM (active)	inactive	inactive
COc1cc(C)nc(-n2nc(C)cc2OC)n1	–	inactive	–
NO	–	inactive	–
O=C1NC(=O)C2CC=CCC12 (configuration not stated)	–	inactive	–
CCOc1ccc2nc(S(N)(=O)=O)sc2c1	4.07 µM (active)	inactive	inactive
C=CCCC(=O)O	inactive	inactive	inactive
C[C@H]1C[C@H]2[C@@H]3CCC4=CC(=O)C=C[C@]4(C)[C@H]3C(=O)C[C@]2(C)[C@@]1(O)C(=O)CO	27.5 µM (active)	inactive	inactive
Cc1ccccc1N=C(N)N=C(N)N	inactive	inactive	inactive
CNCC(O)c1ccc(O)c(O)c1 (configuration not stated)	–	inactive	–
CC(=O)Nc1ccc(OCC(O)CNC(C)C)cc1 (configuration not stated)	inactive	inactive	inactive
c1ccc2sc(SN3CCOCC3)nc2c1	–	inactive	–
[Ca+2]	inactive	inactive	inactive
Cc1c(N)c(=O)n(-c2ccccc2)n1C	–	inactive	–
CCCCCCCC1CCCC1=O (configuration not stated)	inactive	inactive	inactive
Nc1c2c(nc3c1CCC3)CCCC2	inactive	inactive	inactive
Cc1cccc(C)c1NC(=O)CC12CCCN1CCC2	inactive	–	inactive
Cc1ccc(C(=O)c2ccccc2)cc1	31.7 µM (active)	–	inactive
CCOC(=O)COC(=O)c1ccccc1C(=O)OCC	7.96 µM (active)	inactive	inactive
COc1cc(-c2ccc(=O)[nH]n2)ccc1OC(F)F	–	inactive	–
CCOC(=O)OC(C)OC1=C(C(=O)Nc2ccccn2)N(C)S(=O)(=O)c2ccccc21 (configuration not stated)	inactive	inactive	inactive
NCCCC(N)(C(=O)O)C(F)F (configuration not stated)	–	inactive	–
CC[N+](C)(CC)CCOC(=O)C1c2ccccc2Oc2ccccc21	–	inactive	inactive
CCCCCC(=O)OCCc1ccccc1	–	inactive	inactive
O=S(=O)(O)c1cccc2ccccc12	–	inactive	inactive
O=CN(CCO)CCO	–	inactive	inactive
C[C@H]1[C@H](NC(=O)/C(=N/OC(C)(C)C(=O)O)c2csc(N)n2)C(=O)N1S(=O)(=O)O (stereo in doubt)	–	inactive	inactive
C=CCCCCCCCCC(=O)OCC	–	inactive	inactive
